Assay results taken from the supplement of paper PMC8728848.
About 410 targets per protein were measured; listed, in parts, are those with the strongest signals and a random draw of the rest.

What was measured:
Assay in all cases: glycan array binding signal (z-score within array); higher = stronger binding
Settings in all cases: glycan notation: IUPAC condensed, linker removed
Fuc(a1-2)Gal(b1-3)GalNAc = molecular target: Fuc(a1-2)Gal(b1-3)GalNAc
How it was run: (§1)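 From the Consortium for Functional Glycomics database, 3228 arrays were curated, keeping only those whose protein sequence was available. Binding is given as a within-array Z-score averaged across arrays sharing a protein sequence and across linkers. Negative Z-scores can be read as non-binding.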

[1] = molecular target: Fuc(a1-2)[Gal(a1-3)]Gal(b1-4)[Fuc(a1-3)]Glc
How it was run: as §1

[2] = molecular target: Fuc(a1-2)[GalNAc(a1-3)]Gal(b1-4)GlcNAc(b1-2)Man(a1-3)[Fuc(a1-2)[GalNAc(a1-3)]Gal(b1-4)GlcNAc(b1-2)Man(a1-6)]Man(b1-4)GlcNAc(b1-4)[Fuc(a1-6)]GlcNAc
How it was run: as §1

[3] = molecular target: Fuc(a1-2)[GalNAc(a1-3)]Gal(b1-4)GlcNAc(b1-3)Gal(b1-4)GlcNAc(b1-3)Gal(b1-4)GlcNAc
How it was run: as §1

[4] = molecular target: Fuc(a1-2)[GalNAc(a1-3)]Gal(b1-4)[Fuc(a1-3)]GlcNAc
How it was run: as §1

Gal(a1-3)Gal(b1-3)GlcNAc = molecular target: Gal(a1-3)Gal(b1-3)GlcNAc
How it was run: as §1

[5] = molecular target: Gal(a1-3)Gal(b1-3)GlcNAc(b1-2)Man
How it was run: as §1

Gal(a1-3)Gal(b1-4)Glc = molecular target: Gal(a1-3)Gal(b1-4)Glc
How it was run: as §1

[6] = molecular target: Gal(a1-3)Gal(b1-4)GlcNAc(b1-2)Man
How it was run: as §1

[7] = molecular target: Gal(a1-3)[Gal(a1-4)]Gal(b1-4)GlcNAc
How it was run: as §1

Gal(b1-3)Gal = molecular target: Gal(b1-3)Gal
How it was run: as §1

Gal(b1-3)GlcNAc(b1-2)Man = molecular target: Gal(b1-3)GlcNAc(b1-2)Man
How it was run: as §1

[8] = molecular target: Gal(b1-3)GlcNAc(b1-2)Man(a1-3)[Gal(b1-3)GlcNAc(b1-2)Man(a1-6)]Man(b1-4)GlcNAc(b1-4)[Fuc(a1-6)]GlcNAc
How it was run: as §1

[9] = molecular target: Gal(b1-3)GlcNAc(b1-3)Gal(b1-3)GlcNAc
How it was run: as §1

[10] = molecular target: Gal(b1-3)GlcNAc(b1-3)Gal(b1-4)GlcNAc(b1-6)[Gal(b1-3)GlcNAc(b1-3)]Gal(b1-4)Glc
How it was run: as §1

[11] = molecular target: Gal(b1-3)[Fuc(a1-4)]GlcNAc(b1-2)Man
How it was run: as §1

[12] = molecular target: Gal(b1-4)GlcNAc(b1-2)Man(a1-3)[GlcNAc(b1-2)Man(a1-6)]Man(b1-4)GlcNAc(b1-4)GlcNAc
How it was run: as §1

[13] = molecular target: Gal(b1-4)GlcNAc(b1-2)Man(a1-3)[Man(a1-6)]Man(b1-4)GlcNAc(b1-4)GlcNAc
How it was run: as §1

[14] = molecular target: Gal(b1-4)GlcNAc(b1-2)Man(a1-6)[GlcNAc(b1-2)Man(a1-3)]Man(b1-4)GlcNAc(b1-4)GlcNAc
How it was run: as §1

[15] = molecular target: Gal(b1-4)GlcNAc(b1-3)Gal(b1-4)GlcNAc(b1-3)Gal(b1-4)GlcNAc(b1-3)Gal(b1-4)GlcNAc(b1-3)Gal(b1-4)GlcNAc(b1-2)Man(a1-3)[Gal(b1-4)GlcNAc(b1-3)Gal(b1-4)GlcNAc(b1-3)Gal(b1-4)GlcNAc(b1-3)Gal(b1-4)GlcNAc(b1-3)Gal(b1-4)GlcNAc(b1-2)Man(a1-6)]Man(b1-4)GlcNAc(b1-4)[Fuc(a1-6)]GlcNAc
How it was run: as §1

[16] = molecular target: Gal(b1-4)GlcNAc(b1-3)Gal(b1-4)GlcNAc(b1-3)[Gal(b1-4)GlcNAc(b1-3)Gal(b1-4)GlcNAc(b1-6)]GalNAc
How it was run: as §1

[17] = molecular target: Gal(b1-4)GlcNAc(b1-3)Gal(b1-4)[Fuc(a1-3)]GlcNAc(b1-3)Gal(b1-4)[Fuc(a1-3)]GlcNAc
How it was run: as §1

[18] = molecular target: Gal(b1-4)GlcNAc(b1-6)Gal(b1-4)GlcNAc
How it was run: as §1

[19] = molecular target: Gal(b1-4)GlcNAc(b1-6)GalNAc
How it was run: as §1

Gal6P(b1-4)GlcNAc = molecular target: Gal6P(b1-4)GlcNAc
How it was run: as §1

[20] = molecular target: GalNAc(b1-3)Gal(a1-6)Gal(b1-4)Glc
How it was run: as §1

[21] = molecular target: GalNAc3S(b1-4)[Fuc(a1-3)]GlcNAc
How it was run: as §1

GalNAc4S6S(b1-4)GlcNAc = molecular target: GalNAc4S6S(b1-4)GlcNAc
How it was run: as §1

[22] = molecular target: GlcNAc(b1-2)[GlcNAc(b1-4)]Man(a1-3)[GlcNAc(b1-2)Man(a1-6)]Man(b1-4)GlcNAc(b1-4)GlcNAc
How it was run: as §1

[23] = molecular target: GlcNAc(b1-3)Gal(b1-4)GlcNAc(b1-3)Gal(b1-4)GlcNAc(b1-3)Gal(b1-4)GlcNAc(b1-2)Man(a1-3)[GlcNAc(b1-3)Gal(b1-4)GlcNAc(b1-3)Gal(b1-4)GlcNAc(b1-3)Gal(b1-4)GlcNAc(b1-2)Man(a1-6)]Man(b1-4)GlcNAc(b1-4)GlcNAc
How it was run: as §1

GlcNAc(b1-3)GalNAc = molecular target: GlcNAc(b1-3)GalNAc
How it was run: as §1

[24] = molecular target: GlcNAc(b1-4)GlcNAc(b1-4)GlcNAc(b1-4)GlcNAc(b1-4)GlcNAc(b1-4)GlcNAc
How it was run: as §1

[25] = molecular target: GlcNAc(b1-4)[GlcNAc(b1-6)]GalNAc
How it was run: as §1

[26] = molecular target: Man(a1-3)[Man(a1-6)]Man(b1-4)GlcNAc(b1-4)GlcNAc
How it was run: as §1

Man(a1-6)Man = molecular target: Man(a1-6)Man
How it was run: as §1

[27] = molecular target: Neu5Ac(a2-3)Gal(b1-3)GlcNAc6S
How it was run: as §1

[28] = molecular target: Neu5Ac(a2-3)Gal(b1-3)[Fuc(a1-4)]GlcNAc(b1-3)Gal(b1-4)[Fuc(a1-3)]GlcNAc
How it was run: as §1

[29] = molecular target: Neu5Ac(a2-3)Gal(b1-3)]Neu5Ac(a2-3)Gal(b1-4)]GlcNAc
How it was run: as §1

[30] = molecular target: Neu5Ac(a2-3)Gal(b1-4)GlcNAc(b1-2)Man
How it was run: as §1

[31] = molecular target: Neu5Ac(a2-3)Gal(b1-4)GlcNAc(b1-6)GalNAc
How it was run: as §1

[32] = molecular target: Neu5Ac(a2-3)Gal(b1-4)GlcNAc(b1-6)[Gal(b1-3)]GalNAc
How it was run: as §1

[33] = molecular target: Neu5Ac(a2-3)Gal(b1-4)GlcNAc6S
How it was run: as §1

[34] = molecular target: Neu5Ac(a2-3)[Neu5Ac(a2-6)]GalNAc
How it was run: as §1

Neu5Ac(a2-6)Gal = molecular target: Neu5Ac(a2-6)Gal
How it was run: as §1

[35] = molecular target: Neu5Ac(a2-6)Gal(b1-4)GlcNAc(b1-2)Man(a1-6)Man(b1-4)GlcNAc(b1-4)GlcNAc
How it was run: as §1

Neu5Ac(b2-6)GalNAc = molecular target: Neu5Ac(b2-6)GalNAc
How it was run: as §1

B1: Si Bti9 1b-V5-his (Solanum lycopersicum) (protein)
chain: MQCNRGCDLALASFYVWRGSNLTLISEMFSTSIADIVSYNNRDNIPNQDSVIAGTRINIPFRCDCLNDGEVLGHAFPYRVKSGDTYDLVARNYSDLTTAQWMMKFNSYPENNIPNTVNLSVVVNCSCGNSDVSKDFGLFVTYPVRAEDNLTSVASAANVSEDIIRRYNPAAVSILDIGQGIIYIPGRDRNGNFPPLPTSTDGLSGGAKKGGRADPAFLYKVVINSKLEGKPIPNPLLGLDSTRTGHHHHHH
In the case of B1, the “glycan array binding signal (z-score)” value (Fuc(a1-2)Gal(b1-3)GalNAc) is reported as -0.261, the “glycan array binding signal (z-score)” value [1] is reported as -0.298 and the “glycan array binding signal (z-score)” value [2] is reported as 0.032. For the same binder, the “glycan array binding signal (z-score)” value [3] was 0.217, the “glycan array binding signal (z-score)” value [4] was -0.245 and the “glycan array binding signal (z-score)” value (Gal(a1-3)Gal(b1-3)GlcNAc) was 11.5. For the same binder, the “glycan array binding signal (z-score)” value [5] was 6.21, the “glycan array binding signal (z-score)” value (Gal(a1-3)Gal(b1-4)Glc) was -0.169 and the “glycan array binding signal (z-score)” value [6] was -0.206. For the same binder, the “glycan array binding signal (z-score)” value [7] was 2.94, the “glycan array binding signal (z-score)” value (Gal(b1-3)Gal) was -0.313 and the “glycan array binding signal (z-score)” value (Gal(b1-3)GlcNAc(b1-2)Man) was -0.032. The “glycan array binding signal (z-score)” value [8] was -0.076, the “glycan array binding signal (z-score)” value [9] was 0.11 and the “glycan array binding signal (z-score)” value [10] was -0.125. The “glycan array binding signal (z-score)” value [11] was 1.83, the “glycan array binding signal (z-score)” value [12] was -0.243 and the “glycan array binding signal (z-score)” value [13] was -0.294. For the same binder, the “glycan array binding signal (z-score)” value [14] was -0.277, the “glycan array binding signal (z-score)” value [15] was -0.258 and the “glycan array binding signal (z-score)” value [16] was 0.207. The “glycan array binding signal (z-score)” value [17] was -0.264, the “glycan array binding signal (z-score)” value [18] was -0.272 and the “glycan array binding signal (z-score)” value [19] was 2.79. For the same binder, the “glycan array binding signal (z-score)” value (Gal6P(b1-4)GlcNAc) was -0.317, the “glycan array binding signal (z-score)” value [20] was -0.348 and the “glycan array binding signal (z-score)” value [21] was 4.72. For the same binder, the “glycan array binding signal (z-score)” value (GalNAc4S6S(b1-4)GlcNAc) was -0.18, the “glycan array binding signal (z-score)” value [22] was -0.289 and the “glycan array binding signal (z-score)” value [23] was 3.41. The “glycan array binding signal (z-score)” value (GlcNAc(b1-3)GalNAc) was -0.322, the “glycan array binding signal (z-score)” value [24] was -0.156 and the “glycan array binding signal (z-score)” value [25] was 5.97. The “glycan array binding signal (z-score)” value [26] was -0.362, the “glycan array binding signal (z-score)” value (Man(a1-6)Man) was 5.02 and the “glycan array binding signal (z-score)” value [27] was 0.024. For the same binder, the “glycan array binding signal (z-score)” value [28] was -0.294, the “glycan array binding signal (z-score)” value [29] was -0.311 and the “glycan array binding signal (z-score)” value [30] was 0.768. For the same binder, the “glycan array binding signal (z-score)” value [31] was -0.254, the “glycan array binding signal (z-score)” value [32] was -0.108 and the “glycan array binding signal (z-score)” value [33] was 10.6. For the same binder, the “glycan array binding signal (z-score)” value [34] was -0.269, the “glycan array binding signal (z-score)” value (Neu5Ac(a2-6)Gal) was 3.19 and the “glycan array binding signal (z-score)” value [35] was -0.285. The “glycan array binding signal (z-score)” value (Neu5Ac(b2-6)GalNAc) was -0.242.
